A number with no mark means an inactive call. Records with an inconclusive call do not appear. A call without a number means that no potency is given here. The source made the active and inactive calls. Unless noted, calls come from the whole dose curve; as a rule, active = well fitted curve in the direction sought with a large enough effect in the repeat runs; inconclusive = weak or mixed curves; inactive = no such curve, though single readings can be large; an effect the other way counts as inactive or inconclusive.
Tests used:
[1] = biological target: Estrogen receptor beta (Homo sapiens) (UniProt Q92731); experiment: qHTS assay to identify small molecule agonists of the estrogen receptor beta (ER-beta) signaling pathway (AID 1259377; active = well fitted activation curve with a large enough effect in the signal ratio in the repeat runs, not every such curve was filed as active; the % refers to the signal ratio)
Chain of Estrogen receptor beta (Homo sapiens) (Q92731 whole entry, looked up): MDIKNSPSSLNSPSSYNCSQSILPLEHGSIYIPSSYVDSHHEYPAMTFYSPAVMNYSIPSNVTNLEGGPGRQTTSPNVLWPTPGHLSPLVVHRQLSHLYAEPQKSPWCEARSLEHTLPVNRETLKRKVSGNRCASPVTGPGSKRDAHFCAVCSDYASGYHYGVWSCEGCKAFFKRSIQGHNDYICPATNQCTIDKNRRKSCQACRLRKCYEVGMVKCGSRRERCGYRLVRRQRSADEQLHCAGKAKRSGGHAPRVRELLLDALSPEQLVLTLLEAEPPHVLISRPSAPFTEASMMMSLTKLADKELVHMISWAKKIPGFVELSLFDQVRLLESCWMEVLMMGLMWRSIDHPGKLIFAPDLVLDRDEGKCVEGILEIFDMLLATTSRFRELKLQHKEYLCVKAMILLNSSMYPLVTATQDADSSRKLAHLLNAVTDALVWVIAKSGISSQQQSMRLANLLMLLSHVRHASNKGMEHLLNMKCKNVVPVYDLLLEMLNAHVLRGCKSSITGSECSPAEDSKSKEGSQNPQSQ
Outline: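 HEK293T ER-beta-UAS-bla; 2% charcoal-stripped FBS; cells pre-incubated 6 hr, compound 16 hr, 37C/5% CO2; LiveBLAzer B/G FRET substrate 2 h RT; fluorescence intensity read.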

[2] = biological target: Estrogen receptor beta (Homo sapiens) (UniProt Q92731); experiment: qHTS assay to identify small molecule antagonists of the estrogen receptor beta (ER-beta) signaling pathway (AID 1259378; active = well fitted inhibition curve with a large enough effect in the signal ratio in the repeat runs, not every such curve was filed as active; the % refers to the signal ratio; note: potency is the fitted concentration of half-maximal effect)
Outline: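 Antagonist mode: compounds added to beta-lactamase reporter HEK293T ER-beta-UAS cells stimulated with E2 (1nM final), 16 hr at 37C. LiveBLAzer B/G FRET substrate, 2 hours room temperature, fluorescence read-out.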

[3] = qHTS assay to identify small molecule agonists of the estrogen receptor beta (ER-beta) signaling pathway - cell viability counter screen (AID 1259380); note: nearly all actives have a fitted effect of over 30% in size; note: potency is the fitted concentration of half-maximal effect
Outline: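 HEK293T ER-beta-UAS-bla; 2% CS-FBS; 6 hr pre-plate, 16 hr cpd at 37C/5% CO2; LiveBLAzer read first, then CellTiter-Glo 30 min RT, luminescence.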

[4] = qHTS assay to identify small molecule antagonists of the estrogen receptor beta (ER-beta) signaling pathway - cell viability counter screen (AID 1259382);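 note: HEK293T cells carrying ER-beta-UAS-bla reporter stimulated with estradiol; series mostly up to about 92 µM; nearly all actives have a fitted effect of over 55% in size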
Outline: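 Cells: ER-beta-UAS-bla HEK293T, 2,000/well, 2% CS-FBS, 6 hr settle. Cpd + E2 (1nM final), 16 hr, 37C/5% CO2. Bla FRET substrate 2 hr RT, then CellTiter-Glo 30 min RT, luminescence.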

[5] = biological target: Estrogen receptor (Homo sapiens) (UniProt P03372); experiment: qHTS assay to identify small molecule agonists of the estrogen receptor alpha (ER-alpha) signaling pathway in the presence of an antagonist (AID 1259383; calls by dose curve; note: top concentration of the series differs between compounds; nearly all actives have a fitted effect of over 15% in size)
Chain of Estrogen receptor (Homo sapiens) (P03372 whole entry, looked up): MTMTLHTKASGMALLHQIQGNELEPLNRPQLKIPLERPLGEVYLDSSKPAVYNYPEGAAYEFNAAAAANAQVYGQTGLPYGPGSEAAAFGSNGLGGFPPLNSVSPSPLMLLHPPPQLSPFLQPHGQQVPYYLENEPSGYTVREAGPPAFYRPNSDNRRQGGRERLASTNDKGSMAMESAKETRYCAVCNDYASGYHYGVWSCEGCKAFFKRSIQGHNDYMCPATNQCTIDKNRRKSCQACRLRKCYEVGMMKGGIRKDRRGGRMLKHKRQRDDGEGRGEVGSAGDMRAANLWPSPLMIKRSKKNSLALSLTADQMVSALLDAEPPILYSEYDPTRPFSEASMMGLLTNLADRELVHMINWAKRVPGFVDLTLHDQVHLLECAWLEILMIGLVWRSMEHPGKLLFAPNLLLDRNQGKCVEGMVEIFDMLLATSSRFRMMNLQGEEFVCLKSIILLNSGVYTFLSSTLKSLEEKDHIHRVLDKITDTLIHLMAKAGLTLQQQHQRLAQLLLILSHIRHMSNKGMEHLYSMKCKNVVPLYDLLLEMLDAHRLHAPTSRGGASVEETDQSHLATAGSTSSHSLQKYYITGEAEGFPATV
Outline: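 VM7Luc4E2, endog. ER-alpha + 4×ERE-luc; charcoal-stripped FBS, phenol red-free, 5 d; 24hr plating; +10.0nM ICI-182,780 (final); cpds 15 conc, 22hr, 37C/5% CO2; ONE-Glo luminescence.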

[6] = qHTS assay to identify small molecule agonists or antagonists of the thyroid stimulating hormone receptor (TSHR) signaling pathway - wild type cell line counter screen (AID 1259384; calls by dose curve)
Outline: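 Counter screen in untransfected Hek293: compounds (15-point titration, triplicate) plus phosphodiesterase inhibitor Ro20-1724 added after 18 h plating; 30 min RT. Intracellular cAMP via competitive d2/cryptate immunoassay, 1 h incubation.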

[7] = biological target: Thyrotropin receptor (Homo sapiens) (UniProt P16473); experiment: qHTS assay to identify small molecule antagonists of the thyroid stimulating hormone receptor (TSHR) signaling pathway (AID 1259385; calls by dose curve; note: nearly all actives have a fitted effect of over 20% in size)
Chain of Thyrotropin receptor (Homo sapiens) (P16473 whole entry, looked up): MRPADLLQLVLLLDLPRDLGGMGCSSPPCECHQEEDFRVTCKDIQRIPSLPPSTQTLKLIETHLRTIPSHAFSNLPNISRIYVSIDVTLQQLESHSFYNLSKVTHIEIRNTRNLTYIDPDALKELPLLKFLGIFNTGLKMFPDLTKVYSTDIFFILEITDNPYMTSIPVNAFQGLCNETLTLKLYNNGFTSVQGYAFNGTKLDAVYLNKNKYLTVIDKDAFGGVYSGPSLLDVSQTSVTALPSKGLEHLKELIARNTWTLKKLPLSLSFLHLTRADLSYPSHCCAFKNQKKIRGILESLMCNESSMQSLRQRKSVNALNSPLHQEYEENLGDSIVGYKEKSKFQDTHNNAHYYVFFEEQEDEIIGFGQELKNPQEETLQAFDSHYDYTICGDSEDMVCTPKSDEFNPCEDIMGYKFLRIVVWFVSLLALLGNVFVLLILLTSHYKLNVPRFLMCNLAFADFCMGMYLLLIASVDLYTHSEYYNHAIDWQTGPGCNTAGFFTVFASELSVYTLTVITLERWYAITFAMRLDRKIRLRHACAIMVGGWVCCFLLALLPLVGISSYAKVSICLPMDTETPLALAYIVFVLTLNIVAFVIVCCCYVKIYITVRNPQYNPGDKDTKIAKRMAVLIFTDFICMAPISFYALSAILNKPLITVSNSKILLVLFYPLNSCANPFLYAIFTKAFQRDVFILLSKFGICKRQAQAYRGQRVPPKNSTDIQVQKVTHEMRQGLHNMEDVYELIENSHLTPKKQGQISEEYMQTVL
Outline: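 Antagonist mode: compound-treated TSHR-expressing HEK293 cells were stimulated with 1.5 ng/mL TSH (final) in presence of Ro20-1724 for 30 min at RT. HTRF cAMP detection after 1 h; each compound tested at 15 concentrations, triplicate.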

[8] = qHTS assay to identify small molecule agonists of the estrogen receptor alpha (ER-alpha) signaling pathway in the presence of an antagonist - cell viability counter screen (AID 1259386);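 note: series mostly up to about 92 µM; cells exposed to compounds for 22 h at 37 °C before the viability read; nearly all actives have a fitted effect of over 30% in size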
Outline: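 VM7Luc4E2, stripped-serum pre-culture 5 d; 24hr plating; +ICI-182,780 10.0nM final; cpds 15 conc, 22hr, 37C/5% CO2; CellTiter-Fluor added at 21hr, fluorescence 1hr later.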

[9] = biological target: Progesterone receptor (Homo sapiens) (UniProt P06401); experiment: qHTS assay to identify small molecule agonists of the progesterone receptor (PR) signaling pathway (AID 1346784; calls by dose curve; note: nearly all actives have a fitted effect of over 30% in size)
Chain of Progesterone receptor (Homo sapiens) (P06401 whole entry, looked up): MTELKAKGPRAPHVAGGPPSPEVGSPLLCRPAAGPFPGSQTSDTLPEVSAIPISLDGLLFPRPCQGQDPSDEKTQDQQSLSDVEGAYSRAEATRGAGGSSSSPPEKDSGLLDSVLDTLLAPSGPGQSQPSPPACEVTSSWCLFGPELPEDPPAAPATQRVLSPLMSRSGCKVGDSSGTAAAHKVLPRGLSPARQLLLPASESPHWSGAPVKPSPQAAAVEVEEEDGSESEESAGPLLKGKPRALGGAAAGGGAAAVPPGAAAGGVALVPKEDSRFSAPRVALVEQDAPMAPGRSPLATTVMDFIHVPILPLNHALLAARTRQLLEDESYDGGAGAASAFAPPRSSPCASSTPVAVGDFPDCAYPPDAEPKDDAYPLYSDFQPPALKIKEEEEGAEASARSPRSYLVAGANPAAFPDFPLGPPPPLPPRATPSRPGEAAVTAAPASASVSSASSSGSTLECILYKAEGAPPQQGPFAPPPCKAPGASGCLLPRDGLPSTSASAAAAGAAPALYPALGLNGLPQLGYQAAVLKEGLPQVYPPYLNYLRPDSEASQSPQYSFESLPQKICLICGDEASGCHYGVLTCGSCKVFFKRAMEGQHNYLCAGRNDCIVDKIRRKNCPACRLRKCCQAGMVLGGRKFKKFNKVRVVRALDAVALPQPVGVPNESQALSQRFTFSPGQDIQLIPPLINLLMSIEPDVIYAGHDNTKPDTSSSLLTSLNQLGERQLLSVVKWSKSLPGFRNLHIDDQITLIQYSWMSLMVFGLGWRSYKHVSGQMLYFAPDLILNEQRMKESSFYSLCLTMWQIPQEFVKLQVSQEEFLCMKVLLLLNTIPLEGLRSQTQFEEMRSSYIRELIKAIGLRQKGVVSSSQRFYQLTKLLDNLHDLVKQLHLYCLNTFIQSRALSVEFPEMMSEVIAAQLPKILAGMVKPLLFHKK
Outline: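 Beta-lactamase reporter read-out: after 16 hr compound treatment at 37C and a further 2 hr at room temperature with LiveBLAzer B/G FRET substrate, fluorescence was measured in PR-UAS-bla HEK 293T cells grown in 2% charcoal-stripped serum.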

[10] = biological target: Progesterone receptor (Homo sapiens) (UniProt P06401); experiment: qHTS assay to identify small molecule antagonists of the progesterone receptor (PR) signaling pathway (AID 1346795; active = well fitted inhibition curve with a large enough effect in the signal ratio in the repeat runs, not every such curve was filed as active; the % refers to the signal ratio; note: potency is the fitted concentration of half-maximal effect)
Outline: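 Read-out is fluorescence from the LiveBLAzer B/G FRET substrate, cleaved by a UAS-controlled beta-lactamase in PR-UAS-bla HEK293T cells after 16 hr exposure to compound plus 1 nM promegestone (final), followed by 2 hr at room temperature.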

[11] = qHTS assay to identify small molecule agonists of the progesterone receptor (PR) signaling pathway - cell viability counter screen (AID 1346799; calls by dose curve; note: nearly all actives have a fitted effect of over 45% in size)
Outline: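 Luminescence from CellTiter-Glo, added after the beta-lactamase FRET read in the same wells, gave cytotoxicity in PR-UAS-bla HEK293T cells treated with compounds for 16 hr at 37C.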

[12] = qHTS assay to identify small molecule antagonists of the TGF-beta/Smad signaling pathway - cell viability counter screen (AID 1346824); note: nearly all actives have a fitted effect of over 50% in size
Outline: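 Cytotoxicity counter-screen run in the same wells as the beta-lactamase Smad reporter read: CellTiter-Glo luminescence after 30 min at room temperature. HEK 293T SBE-bla cells had 5 hr compound exposure at 37 C with TGF-beta1 (0.25 ng/mL stock).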

[13] = qHTS assay to identify small molecule agonists of the TGF-beta/Smad signaling pathway - cell viability counter screen (AID 1346829); note: top concentration of the series differs between compounds; nearly all actives have a fitted effect of over 45% in size
Outline: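 In parallel with the Smad reporter read, viability of HEK 293T cells stably carrying SBE-bla is quantified by ATP luminescence following 5 hr compound treatment.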

[14] = qHTS assay to identify small molecule agonists of the TGF-beta/Smad signaling pathway (AID 1346859; active = well fitted activation curve with a large enough effect in the signal ratio in the repeat runs, not every such curve was filed as active; the % refers to the signal ratio; note: series mostly up to about 77 µM)
Outline: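 SBE-bla HEK 293T, 4,000 cells/well, plated o/n; cpd in DMSO, 5 hr, 37 C/5% CO2; B/G FRET substrate 2 hr RT; ex 405, em 460/530 nm.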

[15] = biological target: Thyrotropin-releasing hormone receptor (Homo sapiens) (UniProt P34981); experiment: qHTS assay to identify small molecule antagonists of the thyrotropin-releasing hormone receptor (TRHR) signaling pathway (AID 1346877; active = well fitted inhibition curve with a large enough effect in the repeat runs, not every such curve was filed as active; note: series mostly up to about 51 µM)
Chain of Thyrotropin-releasing hormone receptor (Homo sapiens) (P34981 whole entry, looked up): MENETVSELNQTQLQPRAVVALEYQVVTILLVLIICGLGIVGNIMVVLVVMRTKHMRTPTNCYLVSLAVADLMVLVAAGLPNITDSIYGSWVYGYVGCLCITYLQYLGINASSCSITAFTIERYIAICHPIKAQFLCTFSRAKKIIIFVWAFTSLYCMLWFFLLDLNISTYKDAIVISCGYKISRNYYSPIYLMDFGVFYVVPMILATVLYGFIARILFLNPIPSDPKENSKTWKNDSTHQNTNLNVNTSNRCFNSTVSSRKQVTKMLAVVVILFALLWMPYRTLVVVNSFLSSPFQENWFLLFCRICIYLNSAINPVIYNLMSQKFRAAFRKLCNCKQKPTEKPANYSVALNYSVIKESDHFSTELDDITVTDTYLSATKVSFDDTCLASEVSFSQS
Outline: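 Intracellular calcium fluorescence, read kinetically every second over 3 min, reports TRH-evoked signalling in HEK293 cells carrying TRHR. Test compounds were added 5 min ahead of a 1 nM TRH challenge.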

[16] = biological target: Thyrotropin-releasing hormone receptor (Homo sapiens) (UniProt P34981); experiment: qHTS assay to identify small molecule agonists of the thyrotropin-releasing hormone receptor (TRHR) signaling pathway (AID 1346891; calls by dose curve; note: series mostly up to about 58 µM)
Outline: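 Intracellular calcium rise, read as fluorescence every second for 3 min, served as the agonist signal in dye-loaded HEK293 cells expressing TRHR; each compound ran at 15 concentrations in triplicate.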

[17] = biological target: Androgen receptor (Homo sapiens) (UniProt P10275); experiment: qHTS assay to identify small molecule agonists of the androgen receptor (AR) signaling pathway in the presence of an antagonist (AID 1259381; calls by dose curve; note: nearly all actives have a fitted effect of over 15% in size)
Chain of Androgen receptor (Homo sapiens) (P10275 whole entry, looked up): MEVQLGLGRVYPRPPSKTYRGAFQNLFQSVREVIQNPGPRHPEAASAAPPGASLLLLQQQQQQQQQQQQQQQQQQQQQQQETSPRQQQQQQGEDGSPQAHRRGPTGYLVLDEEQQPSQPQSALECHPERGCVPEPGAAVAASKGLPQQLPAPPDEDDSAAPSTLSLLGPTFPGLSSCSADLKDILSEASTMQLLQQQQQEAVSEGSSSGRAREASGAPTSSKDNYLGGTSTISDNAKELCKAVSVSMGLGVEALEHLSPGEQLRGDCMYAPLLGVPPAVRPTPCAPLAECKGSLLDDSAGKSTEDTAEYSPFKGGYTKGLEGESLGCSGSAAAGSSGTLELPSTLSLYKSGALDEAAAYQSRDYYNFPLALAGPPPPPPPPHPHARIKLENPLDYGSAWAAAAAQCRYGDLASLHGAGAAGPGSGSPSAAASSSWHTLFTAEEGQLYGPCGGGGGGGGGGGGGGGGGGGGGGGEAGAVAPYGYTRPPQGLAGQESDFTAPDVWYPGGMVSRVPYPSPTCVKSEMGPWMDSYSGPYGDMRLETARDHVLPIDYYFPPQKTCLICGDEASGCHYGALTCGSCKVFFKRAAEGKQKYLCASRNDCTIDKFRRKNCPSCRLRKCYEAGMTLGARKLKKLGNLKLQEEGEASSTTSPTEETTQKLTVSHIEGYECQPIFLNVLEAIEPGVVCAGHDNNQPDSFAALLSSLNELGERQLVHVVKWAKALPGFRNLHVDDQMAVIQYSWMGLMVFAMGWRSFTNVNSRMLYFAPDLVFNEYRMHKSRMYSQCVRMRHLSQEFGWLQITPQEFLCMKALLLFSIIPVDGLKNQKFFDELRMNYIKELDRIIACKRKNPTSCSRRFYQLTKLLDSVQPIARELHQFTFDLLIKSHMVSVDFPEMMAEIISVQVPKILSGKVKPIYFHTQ
Outline: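 MDA-kb2 cells, 3,000/well, rested 5hr at 37C/0% CO2 → nilutamide 3.0uM final or buffer → compounds, 15 conc. → 16hr at 37C → ONE-Glo, 30min RT → luminescence.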

[18] = qHTS assay to identify small molecule antagonists of the progesterone receptor (PR) signaling pathway - cell viability counter screen (AID 1346798);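 note: HEK293T PR-UAS-bla cells stimulated with the agonist R5020; series mostly up to about 92 µM; nearly all actives have a fitted effect of over 50% in size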
Outline: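 HEK293T PR-UAS-bla, 2% charcoal-stripped FBS; 4 hr pre-plate; cpd + R5020, 16 h 37C; LiveBLAzer read first; then CellTiter-Glo 30 min RT, luminescence.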

[19] = Human pregnane X receptor (PXR) small molecule agonists, qHTS cell viability counter screen (AID 1346977); note: nearly all actives have a fitted effect of over 50% in size; note: potency is the fitted concentration of half-maximal effect
Outline: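 PXR-Luc HepG2, 2,000 cells/well, 5% charcoal-stripped FBS; 5hr settle; cpd 24hr, 37C/5% CO2; CellTiter-Fluor at 23hr, read 1hr later (fluorescence).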

[20] = qHTS assay to identify small molecule agonists of the androgen receptor (AR) signaling pathway in the presence of an antagonist - cell viability counter screen (AID 1259379);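 note: MDA-kb2 human breast cancer cells carrying an MMTV luciferase reporter; series mostly up to about 92 µM; nearly all actives have a fitted effect of over 25% in size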
Outline: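 Cells: MDA-kb2 (MMTV-luc, AR and GR elements), 3,000/well, 5 hr settle. Added: nilutamide 3.0uM final, then compounds (15 conc.). Incubation: 16 hr, 37C, no CO2. Read-out: CellTiter-Fluor, 1 hr, fluorescence.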

Compound: C=CC(=C)CC/C=C(\C)CCC=C(C)C
- activation [1]: 1.85% [at 19 µM]
- activity, negative = inhibition [2]: -20.6% [at 19 µM]
- activity change, negative = cytotoxicity [3]: -10.3% [at 19 µM]
- activity change, negative = cytotoxicity [4]: -3.14% [at 19 µM]
- activation [5]: 1.51% [at 19 µM]
- cAMP activity change [6]: 3.85% [at 18.9 µM]
- activity change, negative = inhibition [7]: 0.374% [at 19 µM]
- activity change, negative = cytotoxicity [8]: -2.45% [at 19 µM]
- activation [9]: 0.395% [at 19 µM]
- activity change, negative = inhibition [10]: -8.93% [at 18.9 µM]
- activity change, negative = cytotoxicity [11]: 7.16% [at 19 µM]
- viability change, negative = cytotoxic [12]: 6.24% [at 15.8 µM]
- activity change, negative = cytotoxicity [13]: 1.59% [at 15.8 µM]
- activation [14]: -1.49% [at 15.8 µM]
- activity, negative = inhibition [15]: -4.91% [at 10.5 µM]
- activation [16]: 0.335% [at 11.8 µM]

Compound: NC(=O)C(=O)N/N=C/c1ccc([N+](=O)[O-])o1
- Potency [1]: inactive
- Potency [2]: inactive
- Potency [3]: inactive
- Potency [17]: inactive
- Potency [4]: inactive
- Potency [5]: inactive
- outcome [6]: inactive
- Potency [7]: inactive
- Potency [8]: inactive
- outcome [9]: inactive
- Potency [10]: inactive
- Potency [18]: inactive
- Potency [11]: inactive
- Potency [12]: inactive
- Potency [13]: inactive
- Potency [14]: inactive
- Potency [15]: inactive
- Potency [16]: inactive
- Potency [19]: inactive

Compound: CCN(CC)CCSC(=O)C(c1ccccc1)c1ccccc1
- Potency [1]: inactive
- Potency [2]: inactive
- Potency [3]: 29.8 µM (active)
- Potency [4]: inactive
- Potency [5]: inactive
- outcome [6]: inactive
- Potency [7]: inactive
- Potency [10]: inactive
- Potency [18]: inactive
- Potency [11]: inactive
- Potency [13]: inactive
- Potency [14]: inactive
- Potency [15]: inactive
- Potency [16]: inactive

Compound: CC(C)(C)c1cc(/C=C2\SC(=N)NC2=O)cc(C(C)(C)C)c1O
- Potency [1]: inactive
- Potency [2]: 21.7 µM (active)
- Potency [20]: inactive
- Potency [4]: inactive
- Potency [5]: inactive
- outcome [6]: inactive
- Potency [7]: inactive
- Potency [10]: 61.1 µM (active)
- Potency [12]: inactive
- Potency [13]: inactive
- Potency [14]: inactive
- Potency [15]: inactive
- Potency [16]: inactive
- Potency [19]: 48.6 µM (active)

Compound: CC(C)C(=O)OCc1ccccc1
- Potency [1]: inactive
- Potency [2]: inactive
- Potency [3]: inactive
- Potency [4]: inactive
- Potency [5]: inactive
- outcome [6]: inactive
- Potency [7]: inactive
- Potency [8]: inactive
- outcome [9]: inactive
- Potency [10]: inactive
- Potency [18]: inactive
- Potency [11]: inactive
- Potency [12]: inactive
- Potency [13]: inactive
- Potency [14]: inactive

Compound: CC(C)(C)c1n[nH]c(=O)n(N)c1=O
- Potency [1]: inactive
- Potency [2]: inactive
- Potency [3]: inactive
- Potency [17]: inactive
- Potency [4]: inactive
- Potency [5]: inactive
- outcome [6]: inactive
- Potency [7]: inactive
- Potency [8]: inactive
- Potency [10]: inactive
- Potency [18]: inactive
- Potency [12]: inactive
- Potency [13]: inactive
- Potency [14]: inactive
- Potency [15]: inactive
- Potency [16]: inactive

Compound: COc1cc(C(=O)NS(=O)(=O)c2ccccc2C)ccc1Cc1cn(C)c2ccc(NC(=O)OC3CCCC3)cc12
- Potency [1]: inactive
- Potency [2]: 13.3 µM (active)
- Potency [20]: inactive
- Potency [3]: 13.3 µM (active)
- Potency [5]: inactive
- outcome [6]: inactive
- Potency [7]: inactive
- Potency [8]: inactive
- outcome [9]: inactive
- Potency [18]: inactive
- Potency [11]: inactive
- Potency [12]: inactive
- Potency [13]: inactive
- Potency [14]: inactive
- Potency [15]: inactive
- Potency [16]: inactive
- Potency [19]: inactive

Reference: PubChem BioAssay (Tox21)
